# The sample as a whole holds a higher share of the strongest signals than the screen did.
# Legend:
# Assay in all cases: glycan array binding signal (z-score within array); higher = stronger binding
# Conditions in all cases: glycan notation: IUPAC condensed, linker removed
# [1] = target: Fuc(a1-2)Gal(b1-3)GalNAc(b1-3)Gal(a1-4)Gal(b1-4)Glc
# Summary of the method: (§1)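 The Consortium for Functional Glycomics database supplied 3228 glycan arrays, of which those lacking an available protein sequence were dropped. The binding signal, a within-array Z-score, was averaged across arrays of the same protein sequence and across linkers. Negative scores can be read as non-binding.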
# [2] = target: Fuc(a1-2)Gal(b1-3)GlcNAc(b1-2)Man(a1-3)[Fuc(a1-2)Gal(b1-3)GlcNAc(b1-2)Man(a1-6)]Man(b1-4)GlcNAc(b1-4)GlcNAc
# Summary of the method: as §1
# [3] = target: Fuc(a1-2)Gal(b1-3)GlcNAc(b1-3)Gal(b1-4)Glc
# Summary of the method: as §1
# [4] = target: Fuc(a1-2)Gal(b1-3)GlcNAc(b1-3)GalNAc
# Summary of the method: as §1
# [5] = target: Fuc(a1-2)Gal(b1-3)[Fuc(a1-4)]GlcNAc
# Summary of the method: as §1
# [6] = target: Fuc(a1-2)Gal(b1-3)[Fuc(a1-4)]GlcNAc(b1-3)[Gal(b1-4)GlcNAc(b1-6)]Gal(b1-4)Glc
# Summary of the method: as §1
# [7] = target: Fuc(a1-2)Gal(b1-4)GlcNAc(b1-3)Gal(b1-4)GlcNAc(b1-3)Gal(b1-4)GlcNAc
# Summary of the method: as §1
# [8] = target: Fuc(a1-2)Gal(b1-4)[Fuc(a1-3)]GlcNAc(b1-3)[Neu5Ac(a2-6)Gal(b1-4)GlcNAc(b1-6)]Gal(b1-4)Glc
# Summary of the method: as §1
# [9] = target: Fuc(a1-2)Gal3S(b1-4)GlcNAc
# Summary of the method: as §1
# [10] = target: Fuc(a1-2)[Gal(a1-3)]Gal(b1-3)GalNAc(b1-3)Gal(a1-4)Gal(b1-4)Glc
# Summary of the method: as §1
# [11] = target: Fuc(a1-2)[Gal(a1-3)]Gal(b1-3)GlcNAc
# Summary of the method: as §1
# [12] = target: Fuc(a1-2)[Gal(a1-3)]Gal(b1-4)GlcNAc(b1-3)GalNAc
# Summary of the method: as §1
# [13] = target: Fuc(a1-2)[GalNAc(a1-3)]Gal(b1-3)GalNAc(b1-3)Gal(a1-4)Gal(b1-4)Glc
# Summary of the method: as §1
# [14] = target: Fuc(a1-2)[GalNAc(a1-3)]Gal(b1-4)[Fuc(a1-3)]GlcNAc
# Summary of the method: as §1
# [15] = target: Fuc(a1-3)[Gal(b1-4)]GlcNAc(b1-2)Man(a1-3)[Fuc(a1-3)[Gal(b1-4)]GlcNAc(b1-2)Man(a1-6)]Man(b1-4)GlcNAc(b1-4)[Fuc(a1-6)]GlcNAc
# Summary of the method: as §1
# Gal(a1-4)Gal(b1-4)Glc = target: Gal(a1-4)Gal(b1-4)Glc
# Summary of the method: as §1
# Gal(a1-4)Gal(b1-4)GlcNAc = target: Gal(a1-4)Gal(b1-4)GlcNAc
# Summary of the method: as §1
# [16] = target: Gal(a1-4)Gal(b1-4)GlcNAc(b1-3)Gal(b1-4)Glc
# Summary of the method: as §1
# Gal(b1-2)Gal = target: Gal(b1-2)Gal
# Summary of the method: as §1
# [17] = target: Gal(b1-3)GalNAc(a1-3)[Fuc(a1-2)]Gal(b1-4)Glc
# Summary of the method: as §1
# [18] = target: Gal(b1-3)GalNAc(b1-4)[Neu5Ac(a2-3)]Gal(b1-4)Glc
# Summary of the method: as §1
# [19] = target: Gal(b1-3)GlcNAc(b1-2)[Gal(b1-3)GlcNAc(b1-6)]Man(a1-6)[Gal(b1-3)GlcNAc(b1-2)Man(a1-3)]Man(b1-4)GlcNAc(b1-4)GlcNAc
# Summary of the method: as §1
# [20] = target: Gal(b1-3)GlcNAc(b1-3)Gal(b1-4)GlcNAc(b1-6)[Gal(b1-3)GlcNAc(b1-3)]Gal(b1-4)Glc
# Summary of the method: as §1
# [21] = target: Gal(b1-3)[Neu5Ac(a2-6)]GalNAc
# Summary of the method: as §1
# [22] = target: Gal(b1-4)GlcNAc(a1-6)Gal(b1-4)GlcNAc
# Summary of the method: as §1
# [23] = target: Gal(b1-4)GlcNAc(b1-2)Man(a1-6)[GlcNAc(b1-2)Man(a1-3)]Man(b1-4)GlcNAc(b1-4)GlcNAc
# Summary of the method: as §1
# [24] = target: Gal(b1-4)GlcNAc(b1-2)[Gal(b1-4)GlcNAc(b1-4)]Man(a1-3)[Gal(b1-4)GlcNAc(b1-2)Man(a1-6)]Man(b1-4)GlcNAc(b1-4)GlcNAc
# Summary of the method: as §1
# [25] = target: Gal(b1-4)GlcNAc(b1-2)[Gal(b1-4)GlcNAc(b1-4)]Man(a1-3)[GlcNAc(b1-4)][Gal(b1-4)GlcNAc(b1-2)Man(a1-6)]Man(b1-4)GlcNAc(b1-4)GlcNAc
# Summary of the method: as §1
# [26] = target: Gal(b1-4)GlcNAc(b1-3)Gal(b1-4)GlcNAc(b1-3)Gal(b1-4)GlcNAc(b1-3)Gal(b1-4)GlcNAc(b1-2)Man(a1-3)[Gal(b1-4)GlcNAc(b1-3)Gal(b1-4)GlcNAc(b1-3)Gal(b1-4)GlcNAc(b1-3)Gal(b1-4)GlcNAc(b1-2)Man(a1-6)]Man(b1-4)GlcNAc(b1-4)[Fuc(a1-6)]GlcNAc
# Summary of the method: as §1
# [27] = target: Gal(b1-4)GlcNAc(b1-3)Gal(b1-4)GlcNAc(b1-6)[Gal(b1-3)]GalNAc
# Summary of the method: as §1
binder,measurement,setting,value
Awp1 (Candida glabrata) (protein) MSLITIFAFLIKATLVLSLDILTPTTLTGDQTFNEDVSVVSSLTLNDGSQYLFNNLLQIAPSSASVTANALAAVSVFTFSLPPSSSLSNSGTLIISNSNTGPSTEQHIVITPNVMANTGTITLSLAHTNTDSSSTLIIDPVTFYNTGTINYESIGSETNDPSLTGNILSIGSSGRTLQNLGTINLNAANSYYLLGTITENSGSINVQKGFLYVNALDFIGNTINLSTTTALAFISPVSQVVRVRGVFFGNIIASVGSSGTFSYNTQTGILTVTTNGVYSYDIGCGYNPALMSGQQETLSFQGNPYDTFLVLVNQPIPSDLTCAAVSSSITPSSSVEPSSSVVPSSSVEPSSSVEPSSSVEPSSSVEPSSSVEPSSSVEPSSSVEPSSSVEPSSSVEPSSSVEPSSSVEPSSSVEPSSSVEPSSSVEPSSSVEPSSSVEPSSSVEPSSSVEPSSSVEPSSLIVPSSSVEPSSSVLPSSSVVPSSSVEPSTPPIPSSSVEPSSSVVPSSPAVPSSSVEPSTPPIPSSSVVSASVFDTSSTLPSSPSVPPSSVSPSTISTPSSSAAPSSFCPTCVSSGTPPAPSSSAIVPTSSAGGGNGGDNREPGAAGQPGAAGQPGAAGQPGAAGQPGAAGQPGAAGQPGAAGQPGAAGQPGAAGQPGAAGQPGAGFGVGSEQPTPGAGAGSGSADGNQSGTGSGTGNGQQGSGQAGSGQAGSGQEGSGQAGSGQAGSGQAGSGQAGSGQAGLDNTASGQSEGGQASAMDGDQSGRDGQSNSGSLLQPNAQQGTGSGTGSDIGADQASGESPGQIGDAQPGSGTDQSSGRHSLAAEARTSQSHSLAADARTRSTTRQTSVIAPDTAPGTASGTAPGTAPGTAVVTTFHGCGTVNHKGMINILLALALLVLL,glycan array binding signal (z-score),[1],-0.191
same,glycan array binding signal (z-score),[2],3.11
same,glycan array binding signal (z-score),[3],-0.568
same,glycan array binding signal (z-score),[4],-0.915
same,glycan array binding signal (z-score),[5],0.456
same,glycan array binding signal (z-score),[6],2.29
same,glycan array binding signal (z-score),[7],0.341
same,glycan array binding signal (z-score),[8],0.4
same,glycan array binding signal (z-score),[9],0.168
same,glycan array binding signal (z-score),[10],-0.456
same,glycan array binding signal (z-score),[11],-0.399
same,glycan array binding signal (z-score),[12],-1.3
same,glycan array binding signal (z-score),[13],0.017
same,glycan array binding signal (z-score),[14],-1.15
same,glycan array binding signal (z-score),[15],2.28
same,glycan array binding signal (z-score),Gal(a1-4)Gal(b1-4)Glc,2.6
same,glycan array binding signal (z-score),Gal(a1-4)Gal(b1-4)GlcNAc,1.02
same,glycan array binding signal (z-score),[16],0.176
same,glycan array binding signal (z-score),Gal(b1-2)Gal,-1.15
same,glycan array binding signal (z-score),[17],3.43
same,glycan array binding signal (z-score),[18],-0.686
same,glycan array binding signal (z-score),[19],2.35
same,glycan array binding signal (z-score),[20],2.29
same,glycan array binding signal (z-score),[21],-0.433
same,glycan array binding signal (z-score),[22],3
same,glycan array binding signal (z-score),[23],0.086
same,glycan array binding signal (z-score),[24],-0.236
same,glycan array binding signal (z-score),[25],-0.307
same,glycan array binding signal (z-score),[26],2.42
same,glycan array binding signal (z-score),[27],0.7

# Source: the supplement of paper PMC8728848
